Data published in PubChem BioAssay AID651567 (National Center for Advancing Translational Sciences (NCATS), 2012).
Screen size: about 1,200 compounds; about 10 (0.8%) were called active. About 4% were inconclusive and are not listed. Calls come from the whole dose curve; as a rule, active = well fitted inhibition curve with a large enough effect; inconclusive = small, poorly fitted or top-dose-only effect; inactive = no such curve, though single readings can be large or run the other way. Shown is part of a subset that was picked to be rich in actives.

Assay: qHTS Assay to Find Inhibitors of Chronic Active B-Cell Receptor Signaling: Hit Validation in OCI-Ly3 Assay
Conditions: OCI-Ly3 IkB-luciferase reporter, Chroma-Glo luminescence, 4 h; series mostly up to 46.1 µM; activity change, negative = inhibition: at the top concentration
Text: Diffuse large B-cell lymphoma (DLBCL) is the most common category of non-Hodgkin lymphoma, with ~20,000 new cases per year in the United States. DLBCL should be regarded as a collection of different neoplasms. Microarray gene expression analysis has defined two principal types of DLBCL, named for their similarity to normal B cell stages or activation states: a germinal center B-cell (GCB) type, and an activated B-cell (ABC) type. In ABC-DLBCL, a constitutive high-level activity of the NF-kappaB family of transcription factors has been observed (1) and NF-kappaB target genes are more highly expressed in ABC primary tumors than in GCB tumors. Functional studies have shown a constitutive high-level activity of the IkappaB (inhibitor of kappa-B) kinase (IKK) complex. […] Further analysis of DLBCL primary tumors for NF-kappaB target gene expression imply that although CARD11 is required for constitutive IKK activity in all ABC-DLBCL lines, mutations in CARD11 may be the root cause of IKK activation only in lines or tumors with such mutations. In other words, CARD11 mutations may explain NF-kappaB activation in only 10% of ABC-DLBCL cases. […] This process has been termed 'chronic active BCR signaling' (CABS). The goal of this screen is to find small-molecule inhibitors of the CABS pathway found in ABC-DLBCL lines using a cell-based assay that measures IkappaBalpa stability, which has already been extensively validated in the OCI-Ly3 line (PubChem AID:445; REF: 4). […] Hits from the primary screen were tested in this selectivity secondary assay. NIH Molecular Libraries Probe Production Network [MLPCN] NIH Chemical Genomics Center [NCGC] MLPCN Grant: R03 DA031086 PI Name: Dr. R. Eric Davis
Cells were seeded in 1536-well plates at 5000 cells/3ul in IMDM medium containing 0.5% FBS, w/o phenol red, L-glutamine, 25 mM HEPES, 3 mg/ml sodium bicarbonate. After centrifugation for 1 min. at 1000 rpm, 23 nl of compounds or DMSO were delivered to each well using a pin tool. Then 1ul 80ng/ml doxycycline was dispensed into white solid 1536-well plates and the plates were incubated at 37C/5% C02 in a cell incubator for 4 hrs. Then 4 ul Chroma-Glo luminescent substrate mix (Promega) was added to each well. The plate was incubated at R.T. for 10-15 min. The plates were measured on a ViewLux plate reader for green luminescence (540/20 nm filter) and red luminescence (618/8 nm filter). The green and red luminescent signals were corrected for red and green luminescence filter overlap using previously determined filter calibration constants (determined using the procedure outlined in the Promega Technical Manual). The %Activity was determined from the ratio of corrected green/red luminescent values. Green luminescent and ratio %Activity was determined by normalizing to the difference in signal between basal cells (0% Activity) and cells incubated with 10 uM of the proteasome inhibitor MG-132 (100% Activity). Red luminescent %Activity was normalized to the difference between red luminesence in basal cells (0%Activity) and zero luminescence (-100% Activity). Concentration-response curves were fitted to the signals arising from the green luminescence (I-kappa-B-alpha-luciferase fusion; IkB-luc) and the red luminescence (unfused luciferase; luc) as well as the calculated ratio. The concentration-effect curves were then classified based on curve quality (r2), response magnitude and degree of measured activity. Compounds were then categorized based on their concentration-response curves for all three datasets (Ikb-luc, luc and ratio).
% is set by controls: 0 for no effect and ±100 for the full control effect; potency is the fitted concentration of half-maximal effect.

Activity change, negative = inhibition, inactive:
CCOc1ccc(C(=O)c2cc([N+](=O)[O-])ccc2N2CCOCC2)cc1 -3.09%
CC1=CC(C)(C)N2C(=O)C(=O)c3cc(OC(=O)c4ccco4)cc1c32 -12.4%
O=C(Nc1ccc([N+](=O)[O-])cc1)Nc1ccon1 -2.62%
Cc1ccc(/C=C/C(=O)c2nc3ccccc3[nH]2)cc1 -4.37%
S=c1nc2ccccc2c2nc(-c3ccccc3Br)[nH]n12 83.2%
COc1cc(C(=O)N2CCN(c3cc(Cl)ccc3Cl)CC2)cc(OC)c1OC -4.65%
Cc1cc(C)c2nc3sc(C(=O)N4CCOCC4)c(N)c3cc2c1 -8.28%
CCCSc1nc(C)c(C(C)=O)cc1C#N -0.455%
CCO[C@H]1OC(C(=O)NCc2nc3ccccc3[nH]2)=C[C@@H](C2CC2)[C@@H]1CCCO -0.732%
Oc1ccc(-c2nnc(Nc3cccc(O)c3)c3ccccc23)cc1 -1.7%
CCOC(=O)COc1cccc2c(=O)n(CC(=O)NCc3ccc(F)cc3)ccc12 -1.96%
COc1cc(/C=C\C(=O)OCn2nnc3ccccc3c2=O)cc(OC)c1OC -4.34%
COc1ccc(Nc2nc(N)nc(CCl)n2)cc1 0.223%
CCOC(=O)c1ccc(-c2c(-c3cc(OC)c(OC)c(OC)c3)noc2C)cc1F -3.94%
CNc1nc(-c2ccc(OC)cc2)c(-c2ccc(OC)cc2)s1 -0.769%
COc1ccc(-c2cc(C(F)(F)F)n3nc(C(=O)NCCCn4ccnc4)cc3n2)cc1 -0.239%
Cc1ccc(/C=N/NC(=O)c2n[nH]c3c2CCCC3)cc1 -1.46%
COC(=O)Nc1nc(-c2ccccc2)c(C(=O)c2ccc(Cl)cc2)s1 -1.03%
CCOC(=S)SCC(=O)Nc1nc(-c2ccc(Br)cc2)cs1 -1.99%
Cc1ccc(NC(=S)NNC(=S)Nc2ccc(C)cc2C)cc1 -5.8%
COc1ccc(/C=C/C(=O)Nc2ccc(-n3nncc3-c3ccc(OC)c(OC)c3)cc2)cc1OC -1.06%
CCOC(=O)C1CCN(S(=O)(=O)c2c(Cl)ccc3nonc23)CC1 1.28%
COc1cc(C(=O)Nc2nc(C)c(Cc3ccc4c(c3)OCO4)s2)cc(OC)c1OC -6.45%
Cc1c(CCC(=O)N[C@@H](CCCNC(N)=O)C(=O)O)c(=O)oc2cc3oc4c(c3cc12)CCCC4 -0.014%
CCOc1ccc(N(CC(=O)Nc2ccccc2OC)S(=O)(=O)c2ccccc2)cc1 -3.72%
O=C(CSc1cccc[n+]1[O-])c1cc(Cl)ccc1Cl -6.48%
O=[N+]([O-])c1cccnc1SCc1c(F)cccc1Cl -1.19%
COc1ccc(C(=O)/C=C/c2ccc(O)cc2)c2c1CC(O)C(C)(C)O2 (centres undefined) -0.966%
CCc1ccccc1NC(=S)N=Nc1c(O)n(C)c2ccc(S(=O)(=O)N3CCOCC3)cc12 -9.04%
CN(C)c1ccc(-c2nn3c(-c4ccccc4Cl)nnc3s2)cc1 -2.19%
Cc1cc(Cl)n2c(nc3cc(F)c(F)cc32)c1C#N 0.844%
CC1=Nc2cc(C(=O)NCc3ccco3)ccc2Sc2ccc(C)cc21 -2.52%
COC(=O)[C@@H]1[C@@H](C#N)C2(c3ccccc3-c3ccccc32)N(c2ccc(Cl)cc2)N1C#N 0.249%
COc1cc2c(cc1OC)C(c1ccc(OC)c(OC)c1OC)CC(=O)N2 (centres undefined) -0.252%
COc1cc(C2Nc3ccccc3C(=O)N2c2ccc(Cl)cc2)c(Cl)cc1OCC(=O)O (centres undefined) 0.262%
Cc1ccccc1NC(=S)N=Nc1c(O)n(C)c2ccc(S(=O)(=O)N3CCOCC3)cc12 -18.4%
COc1ccc(C(=O)c2ccc(N(C)C)cc2)c2ccccc12 -4.15%
COCCn1nnnc1C(C(C)C)N(Cc1ccccc1)Cc1cc2cc(OC)ccc2[nH]c1=O (centres undefined) -1.07%
COc1ccc(NC(=O)C(=O)NCC2CCCN2S(=O)(=O)c2ccc(C)cc2)cc1 (centres undefined) -2.59%
COc1ccc(CCNC(=O)Cn2c(=O)cnc3ccccc32)cc1 -0.695%
CCOc1ccc(C(=O)NC(=S)Nc2cccc(S(=O)(=O)NC3=NCCC3)c2)cc1 -4.42%
CN(CC(=O)O/N=C(\N)c1ccccn1)S(=O)(=O)c1cc(Cl)ccc1Cl -0.248%
O=C(/C=C/c1ccccc1)c1ccc(NC2=NCCCS2)cc1 -4.98%
O=C(/C=C/c1ccccc1Cl)c1cccnc1 -0.735%
COc1ccccc1-c1cc(C(=O)NCCc2ccccc2)no1 -4.78%
CCN(CC)c1ccc2c(C)c(CO)c(=O)oc2c1 -0.0824%
COc1ccc2c(c1)c(/C=N/Nc1nc3ccccc3[nH]1)c(C)n2C -10%
Nc1nc(SCc2nc(-c3ccccc3)no2)[nH]c(=O)c1-c1ccccc1 -0.0938%
CCN(CC)c1ccc(-c2nn3c(-c4ccccc4OC)nnc3s2)cc1 -2.37%
CCCCOc1ccc(Br)cc1/C(C)=N/NC1=NCCN1 -0.15%

Potency, active:
O=C(Nc1ccc(N2CCN(C(=O)c3ccc(Cl)cc3)CC2)cc1)c1ccc([N+](=O)[O-])o1 16.4 µM
COc1cc(/C=C/c2ccc3cccc(O)c3n2)cc(Br)c1OC 10.3 µM
O=C(/C=C/c1ccc(O)cc1)c1ccc(O)cc1O 16.4 µM
Oc1cccc(/C=N/Nc2ccc(Cl)nn2)c1O 20.6 µM
